# Laboratory results as given in PubChem BioAssay (NCI).
# The panel holds about 79,000 compounds, 15% with a hit somewhere; the sample as a whole holds those more often. Unmarked numbers belong to inactive results. Activity calls are given as the source filed them. Rule as the data show it: active = growth inhibition above about 70%; inactive = the rest.
# Assay: NCI Yeast Anticancer Drug Screen. Data for the wt2 strain (AID 169);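 also: 0% = growth of vehicle-treated yeast cultures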
# Conditions: S. cerevisiae wt2 strain growth inhibition, stronger effect = higher value
# Method: Growth inhibition of yeast strains with defined genetic alterations is measured as a screen for potential anti-cancer activity. Selected strains with alterations in DNA damage repair or cell cycle control were exposed to compounds and growth inhibition was measured relative to vehicle treated controls. The strain used in this assay is wt2
Compound,growth inhibition (at 1.2 µM) [%],growth inhibition (at 3.7 µM) [%],growth inhibition (at 11.0 µM),growth inhibition (at 33.0 µM),growth inhibition (at 100.0 µM)
O=C1CC(C(O)(C(F)(F)F)C(F)(F)Cl)CCC1C(O)(C(F)(F)F)C(F)(F)Cl (stereo not given),51,55,84% (active),93% (active),98% (active)
CC(=O)NC(c1nc2cc(C)c(C)cc2[nH]1)c1nc2cc(C)c(C)cc2[nH]1,-27,-25,-20%,20%,60%
CC(C)OC(=O)NNc1cc(Cl)ccc1Cl,3,4,23%,29%,35%
N#CCCC1C(C#N)C2(Cl)CC1(Cl)C(Cl)=C2Cl (stereo not given),5,5,0%,31%,98% (active)
CCCNCC(=O)O[C@]1(CC)C(=O)OCc2c1cc1n(c2=O)Cc2cc3ccccc3nc2-1,-22,-32,-19%,37%,82% (active)
CCCCCCC=C(C(=O)OCC)C(=O)OCC,-2,-3,-5%,-4%,16%
CCCCCCCCCCCCOCCOCCOCC(N)=O,-26,-20,-12%,97% (active),96% (active)
Nc1ccc(N=Nc2ccc(-c3ccc(O)cc3)cc2)c2ccc(S(=O)(=O)O)cc12,-1,2,5%,16%,21%
